# Data taken from PubChem BioAssay (NCATS).
# Values joined by “and” are separate entries in the source; they are usually repeats but may differ in a detail not shown here. Identical values can stand only once. Results filed as inconclusive are left out. Where a call stands in place of a potency, no number is given. The source holds several records for some structures; these can differ, active in one and inactive in another. Active and inactive are the calls of the source. Unless noted, the call rests on the fitted dose curve; in most records, active means well fitted curve in the direction sought with a large enough effect; inconclusive means small, poorly fitted or top-dose-only effect, or another doubt; inactive means no such curve, though single readings can be large; an effect the other way counts as inactive or inconclusive. Where a SMILES comes first, the peptide text is derived from it. Bridges are numbered along the chain shown (N, C = ends). [ ]: non-standard residue; d: D form. The star is where a group is joined. X1 = CCC(C)C(N)C1=NC(C(=O)*)CS1; dOrn = NCCC[C@@H](N)C(=O)O
# Legend:
# [1] = target: Cytochrome P450 2D6 (Homo sapiens) (UniProt P10635); assay: Cytochrome P450 family 2 subfamily D member 6 (CYP2D6) small molecule antagonists: luciferase biochemical (cell-free) qHTS assay (AID 1645840; active means well fitted curve in the direction sought with a large enough effect in the repeat runs; an effect the other way counts as inactive or inconclusive; further: nearly all actives have a fitted effect of over 55% in size; further: potency means the concentration at half of the fitted maximal effect)
# Sequence of Cytochrome P450 2D6 (Homo sapiens) (P10635 whole entry, looked up): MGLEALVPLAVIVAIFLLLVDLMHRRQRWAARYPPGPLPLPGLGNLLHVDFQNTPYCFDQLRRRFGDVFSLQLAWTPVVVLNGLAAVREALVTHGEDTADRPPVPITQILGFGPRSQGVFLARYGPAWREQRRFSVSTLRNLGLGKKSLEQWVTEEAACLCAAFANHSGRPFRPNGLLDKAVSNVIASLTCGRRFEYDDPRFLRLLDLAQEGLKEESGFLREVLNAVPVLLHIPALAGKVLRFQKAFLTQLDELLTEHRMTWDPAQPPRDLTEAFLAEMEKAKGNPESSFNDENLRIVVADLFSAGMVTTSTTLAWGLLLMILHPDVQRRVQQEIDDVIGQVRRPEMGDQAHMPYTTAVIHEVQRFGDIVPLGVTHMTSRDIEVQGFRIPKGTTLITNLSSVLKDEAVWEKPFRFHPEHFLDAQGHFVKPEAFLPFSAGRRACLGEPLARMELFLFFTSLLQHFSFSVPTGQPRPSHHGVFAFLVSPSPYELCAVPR
# Summary of the method: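 P450-Glo CYP2D6 system: proluciferin substrate converted by enzyme to luciferin, read by luminescence proportional to activity. Enzyme-substrate mix with compound 10 min at room temperature, then NADPH regeneration 1 h before detection reagent.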
# [2] = target: Cytochrome P450 2C9 (Homo sapiens) (UniProt P11712); assay: Cytochrome P450 family 2 subfamily C member 9 (CYP2C9) small molecule antagonists: luciferase biochemical (cell-free) qHTS assay (AID 1645842; active means well fitted curve in the direction sought with a large enough effect in the repeat runs; an effect the other way counts as inactive or inconclusive; further: nearly all actives have a fitted effect of over 55% in size; further: potency means the concentration at half of the fitted maximal effect)
# Sequence of Cytochrome P450 2C9 (Homo sapiens) (P11712 whole entry, looked up): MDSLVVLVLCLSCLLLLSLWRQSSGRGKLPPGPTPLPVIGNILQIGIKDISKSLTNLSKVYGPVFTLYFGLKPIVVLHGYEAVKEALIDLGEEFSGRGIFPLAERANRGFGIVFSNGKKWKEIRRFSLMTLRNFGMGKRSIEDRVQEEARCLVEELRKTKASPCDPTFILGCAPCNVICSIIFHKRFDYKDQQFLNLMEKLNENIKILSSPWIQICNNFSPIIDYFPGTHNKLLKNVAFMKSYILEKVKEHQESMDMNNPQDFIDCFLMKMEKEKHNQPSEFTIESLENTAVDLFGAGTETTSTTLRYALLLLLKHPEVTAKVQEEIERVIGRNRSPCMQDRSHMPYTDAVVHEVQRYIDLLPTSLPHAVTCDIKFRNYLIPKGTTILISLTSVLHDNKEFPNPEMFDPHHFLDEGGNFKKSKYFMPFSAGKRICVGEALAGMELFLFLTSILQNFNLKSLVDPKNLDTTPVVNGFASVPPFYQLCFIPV
# Summary of the method: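 P450-Glo CYP2C9 system: proluciferin substrate with enzyme in mix containing 0.4% BSA, 10 min at room temperature, then NADPH regeneration solution added and incubated 1 h at 37C. Detection reagent stopped reaction; luminescence read after 20 min as RLU.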
# [3] = Primary qHTS for inhibitors of nuclear receptor binding SET domain protein 2 (NSD2) in an isogenic RCH-ACV NSD2 p.E1099K mutant (9B) (AID 1645876); further: nearly all actives have a fitted effect of over 70% in size; further: potency means the concentration at half of the fitted maximal effect
# [4] = Primary qHTS for inhibitors of nuclear receptor binding SET domain protein 2 (NSD2) in an RCH-ACV wild type WT cells (2C) (AID 1645877); further: nearly all actives have a fitted effect of over 70% in size; further: potency means the concentration at half of the fitted maximal effect
# [5] = target: Catechol O-methyltransferase (Homo sapiens) (UniProt P21964); assay: Confirmatory Screen for Target Class Profiling of Small Molecule Inhibitors of Methyltransferases (AID 1745852; calls by dose curve; further: potency means the concentration at half of the fitted maximal effect); conditions: MTase-Glo luminescence, SAH detection, recombinant enzyme; measured here: COMT max response; stronger effect = lower value
# Sequence of Catechol O-methyltransferase (Homo sapiens) (P21964 whole entry, looked up): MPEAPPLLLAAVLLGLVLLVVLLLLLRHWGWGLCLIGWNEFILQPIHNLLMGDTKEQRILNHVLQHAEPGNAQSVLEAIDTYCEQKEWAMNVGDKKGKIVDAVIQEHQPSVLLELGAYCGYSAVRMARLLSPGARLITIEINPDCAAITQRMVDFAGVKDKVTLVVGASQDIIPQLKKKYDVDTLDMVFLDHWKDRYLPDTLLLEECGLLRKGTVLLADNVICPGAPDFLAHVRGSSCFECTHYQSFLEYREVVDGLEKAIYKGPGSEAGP
# [6] = target: Guanidinoacetate N-methyltransferase (Homo sapiens) (UniProt Q14353); assay: as above; conditions: activity change, negative = inhibition: at 57.3 µM (top of the series) unless noted
# [7] = target: Nicotinamide N-methyltransferase (Homo sapiens) (UniProt P40261); assay: as above; conditions: MTase-Glo luminescence, SAH detection, recombinant enzyme; measured here: NNMT max response; stronger effect = lower value
# Sequence of Nicotinamide N-methyltransferase (Homo sapiens) (P40261 whole entry, looked up): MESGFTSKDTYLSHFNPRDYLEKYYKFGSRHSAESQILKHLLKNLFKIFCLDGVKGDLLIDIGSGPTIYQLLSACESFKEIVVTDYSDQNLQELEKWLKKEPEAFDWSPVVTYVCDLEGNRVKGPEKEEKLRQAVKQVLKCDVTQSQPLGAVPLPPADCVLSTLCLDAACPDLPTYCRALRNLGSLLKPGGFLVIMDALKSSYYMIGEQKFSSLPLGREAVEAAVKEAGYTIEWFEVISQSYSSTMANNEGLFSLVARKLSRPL
# [8] = target: Phenylethanolamine N-methyltransferase (Homo sapiens) (UniProt P11086); assay: as above; conditions: MTase-Glo luminescence, SAH detection, recombinant enzyme; measured here: PNMT max response; stronger effect = lower value
# Sequence of Phenylethanolamine N-methyltransferase (Homo sapiens) (P11086 whole entry, looked up): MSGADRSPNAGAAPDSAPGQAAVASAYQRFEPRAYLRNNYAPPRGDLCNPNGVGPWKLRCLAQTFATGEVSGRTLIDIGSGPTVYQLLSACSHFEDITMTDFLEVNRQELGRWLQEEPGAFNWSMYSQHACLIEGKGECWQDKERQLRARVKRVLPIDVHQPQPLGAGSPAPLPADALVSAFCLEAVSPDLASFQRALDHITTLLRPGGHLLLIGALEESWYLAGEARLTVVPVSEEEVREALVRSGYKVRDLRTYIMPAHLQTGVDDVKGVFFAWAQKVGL
# [9] = NCATS anti-infectives library activity on HEK293 viability as a counter-qHTS vs the C. elegans viability qHTS (AID 1745854);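 further: HEK293 cells exposed to compounds for 24 hr before the viability read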
# Summary of the method: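 Counter-screen for cytotoxicity: HEK293, 24 hr, 37C, compounds up to 41.7 uM final (a dilution series, 1:5). Readout CellTiter-Glo luminescence, 10 min RT. Digitonin control, […] uM final.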
# [10] = target: N-terminal Xaa-Pro-Lys N-methyltransferase 1 (Homo sapiens) (UniProt Q9BV86); assay: Confirmatory qHTS for Inhibitors of N-terminal methyltransferase 1 (NTMT1): MTaseGlo Assay (AID 1645874); further: potency means the concentration at half of the fitted maximal effect; nearly all actives have a fitted effect of over 65% in size
# Sequence of N-terminal Xaa-Pro-Lys N-methyltransferase 1 (Homo sapiens) (Q9BV86 whole entry, looked up): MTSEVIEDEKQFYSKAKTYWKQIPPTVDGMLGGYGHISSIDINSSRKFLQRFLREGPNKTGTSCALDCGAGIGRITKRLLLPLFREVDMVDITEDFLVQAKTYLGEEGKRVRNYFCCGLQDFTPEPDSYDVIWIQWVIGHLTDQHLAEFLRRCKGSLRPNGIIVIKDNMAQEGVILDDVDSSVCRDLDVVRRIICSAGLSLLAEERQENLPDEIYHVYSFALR
# Summary of the method: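 SPKRIA peptide at 1 uM was methylated by 125 nM NTMT1 using 100 uM SAM over 30 min at room temperature, following a 15 min compound preincubation. Product SAH was detected luminescently.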
# [11] = target: Cytochrome P450 3A4 (Homo sapiens) (UniProt P08684); assay: Cytochrome P450 family 3 subfamily A member 4 (CYP3A4) small molecule antagonists: luciferase qHTS assay (AID 1645841; active means well fitted curve in the direction sought with a large enough effect in the repeat runs; an effect the other way counts as inactive or inconclusive; further: nearly all actives have a fitted effect of over 45% in size)
# Sequence of Cytochrome P450 3A4 (Homo sapiens) (P08684 whole entry, looked up): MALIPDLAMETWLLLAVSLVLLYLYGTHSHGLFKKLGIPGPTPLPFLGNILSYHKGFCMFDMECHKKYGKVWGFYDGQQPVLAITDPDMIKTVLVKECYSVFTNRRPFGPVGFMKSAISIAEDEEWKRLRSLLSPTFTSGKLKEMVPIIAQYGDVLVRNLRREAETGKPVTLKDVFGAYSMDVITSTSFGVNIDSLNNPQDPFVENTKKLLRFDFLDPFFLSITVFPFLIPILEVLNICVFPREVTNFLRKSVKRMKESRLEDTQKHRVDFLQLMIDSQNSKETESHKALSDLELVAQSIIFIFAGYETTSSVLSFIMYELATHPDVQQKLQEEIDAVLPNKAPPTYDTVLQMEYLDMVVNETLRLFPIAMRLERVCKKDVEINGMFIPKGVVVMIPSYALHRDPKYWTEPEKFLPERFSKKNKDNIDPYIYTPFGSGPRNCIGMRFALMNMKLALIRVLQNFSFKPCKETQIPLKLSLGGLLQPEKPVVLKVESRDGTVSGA
# Summary of the method: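 P450-Glo CYP3A4 enzyme with proluciferin substrate was preincubated with DMSO-dissolved compounds for 10 min at room temperature. NADPH regeneration solution started a 1 h reaction. Detection reagent stopped it, and luminescence was read after 20 min.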
structure (smiles),measurement,setting,value
Cc1cc(Nc2ncc(Cl)c(Nc3ccccc3S(=O)(=O)C(C)C)n2)c(OC(C)C)cc1C1CCNCC1,Potency,[1],16.9 µM (active)
same,Potency,[2],3.38 µM (active)
same,Potency,[3],3.25 µM (active) and 5.25 µM (active)
same,Potency,[4],2.9 µM (active) and 3.72 µM (active)
CNC(=O)COC(=O)NCCC1CCN(c2cccc(C)n2)CC1,Potency,[1],inactive
same,Potency,[2],inactive
same,Potency,[3],inactive
same,Potency,[4],inactive
COc1ccc(C[C@H](N)C(=O)N[C@H]2[C@@H](O)[C@H](n3cnc4c(N(C)C)ncnc43)O[C@@H]2CO)cc1,Potency,[1],inactive
same,Potency,[3],409 nM (active)
same,Potency,[4],258 nM (active)
C[C@]12C=CC(=O)C=C1CC[C@@H]1[C@@H]2[C@@H](O)C[C@@]2(C)[C@H]1CC[C@]2(O)C(=O)COC(=O)CCC(=O)O,Potency,[1],inactive
same,Potency,[2],inactive
same,Potency,[4],258 nM (active)
Cc1ccc2c(c1)C=Cc1cc(C)ccc1C2c1cn(Cc2ccc(C(=O)Nc3nn[nH]n3)o2)c(=O)[nH]c1=S,Potency,[1],inactive
same,Potency,[3],inactive
same,Potency,[4],inactive
same,activity,[5],-11%
same,"activity change, negative = inhibition",[6],-0.0663%
same,activity,[7],-18.9%
same,activity,[8],-2.77%
O=C1N(CC2CCCCN2)CCN1c1ccccc1 (stereo not given),Potency,[1],15.1 µM (active)
same,Potency,[2],inactive
same,Potency,[3],inactive
same,Potency,[4],inactive
CN1CCC(c2c[nH]c3ccc(NC(=O)c4ccc(F)cc4)cc23)CC1,Potency,[1],16.9 µM (active)
same,Potency,[2],inactive
same,Potency,[3],inactive
same,Potency,[4],inactive
same,activity,[5],-8.83%
same,"activity change, negative = inhibition",[6],-10.4%
same,activity,[7],-3.82%
same,activity,[8],-4.53%
O=C(O)[C@H]1CCCC[C@H]1C(=O)N1CCc2ccccc2[C@H]1CN1C(=O)c2ccccc2C1=O,Potency,[1],inactive
same,Potency,[4],inactive
CC(=O)NCCCCn1c2c(c3ccccc31)C(=O)NCC2,Potency,[1],inactive
same,Potency,[2],inactive
same,Potency,[3],inactive
same,Potency,[4],inactive
same,activity,[5],-9.83%
same,"activity change, negative = inhibition",[6],-8.34%
same,activity,[7],-4.05%
same,activity,[8],-4.46%
Cc1c(-c2ccnn2C)cc(C(=O)NCc2ccc(S(C)(=O)=O)cn2)c(=O)n1-c1cccc(C(F)(F)F)c1,Potency,[1],inactive
same,Potency,[3],inactive
same,Potency,[4],inactive
same,outcome,[9],inactive
C=Cc1cc(O)cc2nc(-c3ccc(O)c(F)c3)oc12,Potency,[1],21.3 µM (active)
same,Potency,[10],44.7 µM (active)
same,activity,[5],-54.6%
same,Potency,[6],30.4 µM (active)
same,activity,[7],-36%
same,activity,[8],-50.4%
NCc1c[nH]c(=S)n1C1CCc2c(F)cc(F)cc2C1 (stereo not given),Potency,[1],3.79 µM (active)
same,Potency,[3],inactive
same,Potency,[4],inactive
COc1cc(N2CCC(N(C)C)CC2)ccc1Nc1ncc(Cl)c(Nc2ccccc2P(C)(C)=O)n1,Potency,[1],inactive
same,Potency,[3],2.3 µM (active) and 2.63 µM (active)
same,Potency,[4],3.25 µM (active) and 3.32 µM (active)
C#Cc1cnc2[nH]c(=O)n(C(CC)CC)c2n1,Potency,[11],inactive
same,Potency,[2],8.49 µM (active)
same,Potency,[3],inactive
same,Potency,[4],inactive
O=C(NC[C@H](O)CN1CCc2ccccc2C1)c1cc(NC2COC2)ncn1,Potency,[11],inactive
same,Potency,[2],inactive
same,Potency,[3],inactive
COc1ccccc1-n1c(SCC(=O)Nc2nc3ccc(C)cc3s2)nc2c(c1=O)SCC2,Potency,[1],inactive
same,Potency,[3],inactive
same,Potency,[4],inactive
Cc1cn2c(N)c(Cl)cc(C(=O)NCC3CCN(CC(C)C)CC3)c2n1,Potency,[1],4.77 µM (active)
same,Potency,[3],inactive
Nc1nc(CC(=O)Nc2ccc(CCNCC(O)c3ccccc3)cc2)cs1 (stereo not given),Potency,[1],0.477 µM (active)
same,Potency,[3],inactive
same,Potency,[4],inactive
CCC(C)C(N)C1=NC(C(=O)N[C@@H](CC(C)C)C(=O)N[C@H](CCC(=O)O)C(=O)N[C@H](C(=O)N[C@H]2CCCCNC(=O)[C@H](CC(N)=O)NC(=O)[C@@H](CC(=O)O)NC(=O)[C@H](Cc3cnc[nH]3)NC(=O)[C@@H](Cc3ccccc3)NC(=O)[C@H]([C@@H](C)CC)NC(=O)[C@@H](CCCN)NC2=O)[C@@H](C)CC)CS1 (stereo not given in full) (X1-L[dE]IK[dOrn]I[dF]H[dD]N; lactam 4-C),Potency,[1],inactive
same,Potency,[10],2.94 µM (active)
same,Potency,[3],inactive
same,Potency,[4],inactive
NS(=O)(=O)OC[C@@H]1C[C@@H](n2ccc3c(N[C@H]4CCc5ccccc54)ncnc32)C[C@@H]1O,Potency,[1],inactive and 8.49 µM (active)
same,Potency,[2],21.3 µM (active)
same,Potency,[3],325 nM (active) and 409 nM (active) and 525 nM (active)
same,Potency,[4],365 nM (active) and 515 nM (active) and 525 nM (active)
same,activity,[5],-6.43% and -2.13%
same,"activity change, negative = inhibition",[6],-2.34% and 2.95%
same,activity,[7],-12% and -2.45%
same,activity,[8],-79.3% and -73.9%
same,outcome,[9],inactive
CC(C)c1ccc(CC(=O)N2CCC[C@@H](c3cccc(OC(C)(C)C(=O)O)c3)C2)cc1,Potency,[1],inactive
same,Potency,[3],inactive
same,Potency,[4],inactive
Cc1[nH]cnc1C1CCN(c2nc3cccc4c3n2CCC4=O)CC1,Potency,[1],9.52 µM (active)
same,Potency,[2],9.52 µM (active)
same,Potency,[3],inactive
same,Potency,[4],inactive
same,activity,[5],1.4%
same,"activity change, negative = inhibition",[6],0.0241%
same,activity,[7],-9.9%
same,activity,[8],1.15%
C[C@@H](Nc1cc(NS(=O)(=O)N2CCC2)nc(SCc2cccc(F)c2F)n1)[C@@H](O)CO,Potency,[1],inactive
same,Potency,[2],inactive
same,Potency,[3],inactive
same,Potency,[4],inactive
O=c1c2cccnc2n(-c2cccc([N+](=O)[O-])c2)c(=O)n1Cc1ccncc1,Potency,[1],1.51 µM (active)
same,Potency,[2],0.268 µM (active)
same,Potency,[3],inactive
same,Potency,[4],inactive
COc1ccc([C@@H]2N[C@H](C(=O)O)Cc3c2[nH]c2ccccc32)cc1CN1CCN(c2ccccc2F)CC1,Potency,[1],13.5 µM (active)
same,Potency,[2],inactive
same,Potency,[3],inactive
same,Potency,[4],inactive
